D1 antagonist: human D1 dopamine receptor antagonism; P21728; HEK293 TREx D1 cells, calcium flux, dopamine EC80; active compounds read low; activity change, negative = inhibition, % at 10 µM; 360,000 compounds, 3.2% hits; AID 504652; in the data active means activity change below about -30%; further: on the % scale 0 is the no-effect control and ±100 the full control effect
Target sequence (P21728 whole entry, looked up): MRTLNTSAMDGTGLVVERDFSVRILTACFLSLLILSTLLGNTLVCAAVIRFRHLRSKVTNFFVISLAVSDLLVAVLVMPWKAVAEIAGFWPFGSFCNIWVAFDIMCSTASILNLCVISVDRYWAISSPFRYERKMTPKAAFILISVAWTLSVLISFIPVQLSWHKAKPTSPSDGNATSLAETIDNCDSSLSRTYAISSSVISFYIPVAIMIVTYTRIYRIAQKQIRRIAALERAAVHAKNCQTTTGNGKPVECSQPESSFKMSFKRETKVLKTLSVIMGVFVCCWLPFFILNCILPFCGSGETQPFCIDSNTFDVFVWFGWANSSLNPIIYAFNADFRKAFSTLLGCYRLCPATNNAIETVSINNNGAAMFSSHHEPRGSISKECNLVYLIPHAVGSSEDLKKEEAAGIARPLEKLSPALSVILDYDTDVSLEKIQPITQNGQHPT
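Cells carrying a force-coupled, tetracycline-inducible human D1 receptor report calcium flux. Each well gets a 10 s baseline, compound with 180 s monitoring, then an EC80 dopamine stimulus with a second 180 s kinetic read.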
TRHR agonist: TRH receptor (human) agonism. 360,000 compounds, 0.18% hits. P34981. TRHR cells, calcium flux fluo-8, FDSS agonist mode. AID 493084. activation, % at 2 µM; further: 0% is about no effect
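TRHR-expressing cells loaded with fluo-8 calcium dye; 23 nL library compound pin-transferred, kinetic FDSS fluorescence (Ex 480/Em 530) recorded about 180 s for agonist-induced calcium release, before a 10 nM TRH EC20 addition for potentiator mode.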
D1 potentiator: potentiators of human D1 dopamine receptor; HEK293 TREx D1 cells, calcium flux, dopamine EC20 potentiation; potentiation, % at 10 µM; AID 504651; P21728; 360,000 compounds, 0.036% hits; in the data active means potentiation above about 30%; further: 0% is about no effect
D1 agonist: agonists of human D1 dopamine receptor; activation, % at 2 µM; 360,000 compounds, 1% hits; P21728; HEK293 T-REx D1 cells, calcium flux, agonist mode; further: 0% is about no effect
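Tetracycline-induced HEK293 TREx D1 cells, force-coupled to calcium signalling, were dye-loaded with a no-wash calcium kit. Compound was pin-added after a 10 s baseline. Fluorescence was read kinetically at 1 cycle/s for 180 s, with calcium rises flagged as agonism.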
TRHR enhancer: allosteric enhancers of human TRH receptor; P34981; TRHR cells, fluo-8 calcium fluorescence, EC20 TRH enhancement; enhancement, % at 2 µM; 360,000 compounds, 0.66% hits; in the data active means enhancement above about 30%; further: 0% is about no effect
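Enhancer read-out: after compound pinning and an initial kinetic agonist-mode read, an EC20 of TRH (10 nM final) was injected and fluo-8 calcium signal (Ex 480/Em 530) followed at 1 s/cycle for 100 cycles in TRHR-expressing cells.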
* hit, by the source's call; / = not tested or not shown. Only some compounds are listed: those with a hit (about 4.6% of all), similar ones and a draw of the others. Unless noted, no stated cut-off is given here; in the data, active means activation above about 30%; inactive means the rest.

SMILES	D1 antagonist	TRHR agonist	D1 potentiator	D1 agonist	TRHR enhancer
CCc1c(C)sc2c1CCN(C(=O)Nc1cc(OC)c(OC)c(OC)c1)C2c1ccccc1 (stereo unspecified)	-40*	0	7	2	0
Cc1c(C#N)c(=O)c(-[n+]2ccccc2)c([S-])n1-c1ccc(Cl)cc1	14	1	-1	3	33*
Cc1cc(C)n(CCCN2CCC(C(=O)Nc3cccc(-c4cccc(F)c4)c3)CC2)n1	-58*	1	-8	34*	-3
CC(C)Sc1oc(-c2ccco2)nc1S(=O)(=O)c1ccccc1	-48*	0	6	1	9
Cc1cc(C)c(NC(=O)C2CCCN2CCO)c(C)c1 (stereo unspecified)	13	2	-2	1	-2
Cc1c(Cl)cccc1NC(=S)NC(=O)CCN1C(=O)c2ccccc2C1=O	5	0	-2	1	-1
Cn1c(N)c(C(=O)COC(=O)CCC2CCCC2)c(=O)n(C)c1=O	-3	0	0	13	6
Cc1ccc2oc(=O)n(CCCOc3ccccc3Cl)c2c1	1	1	-1	9	-6
O=c1cc(-c2ccccc2Cl)oc2c(NS(=O)(=O)c3cc(Cl)cc(Cl)c3O)ccc(O)c12	-52*	8	-9	82*	-8
O=C(NC1CCCc2c1cnn2-c1ccccc1F)c1ccccn1 (stereo unspecified)	-38*	-1	-3	11	5
O=C(NC1CC1)C1=C[C@@H](c2coc3ccccc3c2=O)C[C@@H](OCc2ccc(CO)cc2)O1	4	0	5	34*	0
COc1ccc(-n2ncc3c2ncn2nc(Cc4ccccc4)nc32)cc1	-34*	0	0	2	2
O=C(CN1C(=O)S/C(=C\c2cc(Cl)c(O)c(Cl)c2)C1=O)Nc1ccccc1	12	14	-2	48*	4
O=C(CSc1nc(-c2ccccc2)cc(=O)[nH]1)Nc1ccccc1F	-2	0	4	1	2
Cc1ccc(CNS(=O)(=O)c2ccc(-c3cnc(C4CC4)o3)cc2)cc1	-27	0	-5	9	4
CC(C)(C)n1cnnc1Sc1ncccc1[N+](=O)[O-]	-32*	1	11	3	3
O=C(Cn1c(=O)oc2cc(S(=O)(=O)N3CCCCC3)ccc21)NCc1ccc(F)cc1	-37*	0	-4	41*	5
C/C(=N/NC(=O)c1ccc2c(c1)OCO2)c1ccc(NC(=O)c2ccc(F)cc2)cc1	-4	2	0	6	0
N#Cc1c(NC(=O)C2CCCO2)sc2c1CCCCCC2 (stereo unspecified)	-32*	1	3	6	0
COc1cc2[nH]c3c(Cl)ncnc3c2cc1OC	-6	0	0	2	-4
Cc1cc(/C=C2\C(=N)N3N=C(C(C)C)SC3=NC2=O)c(C)n1Cc1ccccc1	-40*	1	-2	112*	-3
Cc1cc(-c2csc3nc[nH]c(=S)c23)cc(C)c1C	-49*	-2	-5	17	-7
COc1ccc(CCNCC(O)Cn2c3ccccc3c3ccccc32)cc1OC (stereo unspecified)	-19	2	-5	55*	-7
COc1ccc2[nH]c(=O)c(CN(CCO)C(=O)c3cccs3)cc2c1	13	-1	-2	3	5
COc1ccccc1S(=O)(=O)Cc1ccc(C(=O)NCC2CCCO2)o1 (stereo unspecified)	-36*	0	2	1	-2
SMILES	D1 antagonist	TRHR agonist	D1 potentiator	D1 agonist	TRHR enhancer
CNC(=O)c1sccc1SCc1ccc(Cl)cc1Cl	11	-1	-8	2	33*
O=C(CN(Cc1ccccc1F)C(=O)Cn1nnc(-c2cccs2)n1)NC1CCCCC1	3	0	-1	-1	-2
N#C/C(=C/c1ccncc1)c1nc2ccccc2s1	1	16	-2	101*	16
O=C(CNc1ccccc1)N/N=C/c1cc([N+](=O)[O-])ccc1N1CCCC1	-31*	-1	-9	2	-16
CC(=O)Nc1cccc(NC(=O)COc2ccccc2C)c1	-39*	0	-7	7	6
CC(C)C[C@H]1CN=C(Nc2ccccc2)N1CC(C)C	-4	0	-4	0	11
C=CCOc1ccc(-c2n[nH]c(=S)o2)cc1	-4	0	-2	1	12
Nc1nc2ccc(Cc3ccncc3)cc2s1	20	0	-8	7	-1
